Laboratory results as given in PubChem BioAssay AID1159580 (chemical genetic matrix, 2015).
Where “and” joins values, the source holds several entries; their conditions need not be identical. Equal entries are not always repeated. The whole screen tested about 5,500 compounds, of which about 2,000 (36%) were called active. Not shown: some 18% with an inconclusive outcome. No stated cut-off is given here; in the data, active means normalized growth mostly below about 0.91 (no sharp cut-off); inconclusive means no clear call, values can overlap the other calls; inactive means mostly above about 0.92. This is one part of the list.

Test: chemical genetic growth profiling, strain panel (AID 1159580);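 further: tested at 20 µM; growth read once vehicle control cultures reached saturation at 30 °C; 1 = growth at the plate median or of vehicle wells; lower values mean less growth of the strain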
Conditions: S. cerevisiae deletion strains, growth OD

Measured: normalized growth

OCC(O)CN1CCN(c2ccccc2)CC1 (stereo unspecified)
inactive: locus YAL013W, strain DEP1, hits give low values 0.995 | locus YAL021C, strain ccr4, hits give low values 0.923 | locus YAL026C, strain drs2, hits give low values 0.982 | locus YAL030W, strain snc1, hits give low values 0.996 | locus YBL061C, strain skt5, hits give low values 0.989 | locus YBR009C, strain hhf1, hits give low values 1 | locus YBR021W, strain FUR4, hits give low values 0.972 | locus YBR023C, strain chs3, hits give low values 0.997 | locus YBR171W, strain sec66, hits give low values 0.968 | locus YBR229C, strain ROT2, hits give low values 0.984 | locus YBR231C, strain swc5, hits give low values 0.999 | locus YBR279W, strain paf1, hits give low values 0.974 | locus YCL011C, strain gbp2, hits give low values 0.977 | locus YCL016C, strain dcc1, hits give low values 0.988 | locus YCL029C, strain bik1, hits give low values 0.978 | locus YCL061C, strain MRC1, hits give low values 0.973 | locus YCL069W, strain vba3, hits give low values 0.989 | locus YCR088W, strain abp1, hits give low values 0.98 | locus YDL005C, strain med2, hits give low values 0.963 | locus YDL035C, strain GPR1, hits give low values 1.02 | locus YDL040C, strain nat1, hits give low values 0.979 | locus YDL074C, strain BRE1, hits give low values 0.984 | locus YDL101C, strain DUN1, hits give low values 0.984 | locus YDL134C, strain PPH21, hits give low values 0.991 | locus YDL185W, strain tfp1, hits give low values 0.99 | locus YDL192W, strain arf1, hits give low values 0.995 | locus YDR001C, strain nth1, hits give low values 0.98 | locus YDR069C, strain doa4, hits give low values 0.982 | locus YDR101C, strain arx1, hits give low values 0.965 | locus YDR137W, strain rgp1, hits give low values 0.95 | locus YDR150W, strain NUM1, hits give low values 1 | locus YDR159W, strain sac3, hits give low values 1.01 | locus YDR162C, strain NBP2, hits give low values 1.01 | locus YDR195W, strain ref2 0.967 | locus YDR297W, strain sur2, hits give low values 0.982 | locus YDR318W, strain mcm21, hits give low values 0.989 | locus YDR334W, strain swr1, hits give low values 0.945 | locus YDR335W, strain msn5, hits give low values 0.978 | locus YDR388W, hits give low values 0.991 | locus YDR392W, strain spt3, hits give low values 0.931 | locus YDR502C, strain sam2, hits give low values 0.995 | locus YEL003W, strain gim4, hits give low values 0.938 | locus YEL037C, strain rad23, hits give low values 0.986 | locus YEL061C, strain CIN8 (second series), hits give low values 0.985 | locus YEL061C, strain CIN8, hits give low values 1 | locus YER015W, strain faa2, hits give low values 1 | locus YER016W, strain bim1, hits give low values 0.991 | locus YER110C, hits give low values 0.988 | locus YER111C, strain swi4, hits give low values 0.983 | locus YER155C, strain BEM2 (second series), hits give low values 1 | locus YER155C, strain BEM2, hits give low values 0.977 | locus YER167W, strain BCK2, hits give low values 1.01 | locus YGL078C, strain dbp3, hits give low values 0.991 | locus YGL086W, strain mad1, hits give low values 0.998 | locus YGL167C, strain pmr1, hits give low values 0.998 | locus YGL173C, strain kem1, hits give low values 0.978 | locus YGL227W, strain vid30, hits give low values 0.985 | locus YGL240W, strain doc1, hits give low values 1.01 | locus YGL248W, strain PDE1, hits give low values 0.975 | locus YGL253W, strain hxk2, hits give low values 0.993 | locus YGR078C, strain PAC10, hits give low values 0.99 | locus YGR135W, strain pre9, hits give low values 0.98 | locus YGR229C, strain SMI1, hits give low values 1.01 | locus YGR252W, strain gcn5, hits give low values 1.08 | locus YHR013C, strain ard1, hits give low values 0.953 | locus YHR027C, strain rpn1, hits give low values 0.984 | locus YHR030C, strain SLT2, hits give low values 0.991 and 0.969 | locus YHR079C, strain IRE1 (second series), hits give low values 0.991 | locus YHR079C, strain IRE1, hits give low values 0.965 | locus YHR094C, strain hxt1, hits give low values 0.992 | locus YHR129C, strain ARP1, hits give low values 0.985 | locus YHR142W, strain chs7, hits give low values 0.932 | locus YHR200W, strain rpn10, hits give low values 0.993 | locus YIL066C, strain RNR3, hits give low values 1 | locus YIL073C, strain SPO22, hits give low values 1.03 | locus YIL125W, strain kgd1, hits give low values 1 | locus YIR030C, strain dcg1, hits give low values 0.988 | locus YJL092W, strain hpr5, hits give low values 0.965 | locus YJL095W, strain BCK1 (second series), hits give low values 0.989 | locus YJL095W, strain BCK1, hits give low values 0.981 and 0.975 | locus YJL115W, strain asf1, hits give low values 0.965 | locus YJL129C, strain trk1, hits give low values 0.957 | locus YJL134W, strain LCB3, hits give low values 0.988 | locus YJL154C, strain vps35, hits give low values 0.983 | locus YJL164C, strain tpk1, hits give low values 0.966 | locus YJL166W, strain qcr8, hits give low values 1 | locus YJL168C, strain set2, hits give low values 0.983 | locus YJL187C, strain SWE1 (second series), hits give low values 0.988 | locus YJL187C, strain SWE1, hits give low values 0.981 | locus YJR043C, strain POL32, hits give low values 0.977 | locus YJR066W, strain TOR1, hits give low values 0.908
